Data reported in the emibetuzumab library of Makowski et al. (2022).
This is one part of the list. The true hit rate is not given.

B1: VH:VL chains; a variant is named by its letters at X, in order (parent)
chain 1: QVQLVQSGAEVKKPGASVKVSCKASGYTFTDYXMHWVRQAPGQGLEWMGXVNPNXXXTTYNQKFEGRVTMTTDTSTSTAYMELRSLRSDDTAVYYCARXNXLDXWGQGTTVTVSS
chain 2: DIQMTQSPSSLSASVGDRVTITCSVSSSVSSIYLHWYQQKPGKAPKLLIYSTSNLASGVPSRFSGSGSGTDFTLTISSLQPEDFATYYCQVYSGYPLTFGGGTKVEIK

Variants of: B1
Assay: yeast display scFab, FACS + sequencing
Settings: with MET
Procedure, shortened: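 Round-3 sorted and input populations from a heavy-chain CDR mutant scFab yeast library were deep sequenced in two replicates. Sorting used FACS on cells labelled for 3 h at room temperature with 1 nM HGFR-Fc and anti-Myc in PBSB with 1% milk, keeping the top 50% antigen-positive cells. Any sequence seen in both antigen-positive samples was called a binder, while one seen only in the input was called a non-binder.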

Variant | antigen binding call
FAGGGDAV | no binding
VRERGDAA | no binding
VRTKADAV | no binding
VRGGGDAA | no binding
VRAGGDAA | binds
VRAGDDAV | no binding
VRAGGDAV | binds
YRRGDAAF | binds
DRRGDDVF | no binding
YRRGGAGF | binds
YRKGGAWF | binds
YRRESAGF | binds
VAEKDDGS | no binding
SGGTGDVF | no binding
FTGEADAS | no binding
AARADSWV | no binding
YRRGDAGF | binds
YRKGGAGF | binds
YRRGSAGF | binds
ARRGGSGF | no binding
YRRGSSGF | binds
YAGGDDGA | no binding
SETTDSSA | no binding
DAGGGYGV | no binding

Variant | antigen binding call
AGERNVAS | no binding
YRRKGALV | binds
YRRGGALV | binds
YRRKGASV | binds
ATKAASWV | no binding
FRGGDYGS | no binding
FRGGSSGS | binds
FRGGGSGS | binds
ATTGGDWD | no binding
YRKRGAGA | binds
YRKRGAAA | binds
VTGEDAGS | no binding
YRGGGDVS | binds
YRGKGALS | binds
YRERSDVS | no binding
YKGRGAAS | binds
YAGRGDAS | no binding
YKTGGASS | binds
YAGRGSAS | no binding
YTGTSDVS | no binding
YTGTSDVY | no binding
FTRGADAV | no binding
DAGGDDVY | no binding
VRGRGALS | binds

Variant | antigen binding call
YKTRGAVS | no binding
YKGEGFSS | no binding
YKGRGASS | binds
YKGRGAVS | binds
YAGRGDVS | no binding
YKGRGALS | binds
VETEGAVY | no binding
DKEGGDGV | no binding
AATTDSGV | no binding
VREGDDAV | no binding
YRGRGALS | binds
DRAGDDGS | no binding
YRGKSDGS | no binding
YRGGGALS | binds
DRGGGDAS | no binding
YRGGSDGS | binds
SEARSDVV | no binding
SRTRGFVV | no binding
FRERGAVV | binds
YKERGDVV | binds
FRTRGAVV | binds
DREEGAVV | no binding
YRERGAVV | binds
YKGEGDVV | no binding

Variant | antigen binding call
SKERGDVV | no binding
VAETAAAA | no binding
AEARAAGS chain 1 V37I | no binding
VARAADAD | no binding
ATGEGDWS | no binding
VGATSFSA | no binding
YKGGSFGV | no binding
YKGAASGV | no binding
YEKGGDGV | no binding
YKAGGSGV | binds
YKKGGSGV | binds
YKERASGV | no binding
YKGGSSGV | binds
FTGTSAAF | no binding
VTEGDDVF | no binding
YRKGSSWD | binds
YRKGSAWD | binds
DGKEGYWA | no binding
DAEGDDGA | no binding
FRGAGSVA | binds
YRGAGSLD | binds
FRGAGSVD | binds
YRGAGSVD | binds
YRGAGFVD | no binding

Variant | antigen binding call
SKTKSDVA | no binding
SKERGDWV | no binding
VERKGYLA | no binding
VETGNSSA | no binding
AGGGNAGD | no binding
VRGRSDVF | no binding
VRRGSSAF | binds
VRGRSSLF | binds
VREAADSF | no binding
VGGTSSAD | no binding
VRGGDDVF | no binding
VRRGSSLF | binds
VRRGSSAD | binds
DAKENAVY | no binding
YTGGDDVY | no binding
VAEATDLY | no binding
DAGGASLD | no binding
STATADVA | no binding
SAGEGDWV | no binding
AKTRDFVA | no binding
DTAGDAAV | no binding
VAKRDSAS | no binding
VKETSVLF | no binding
VKRGSSLF | binds

Variant | antigen binding call
VRRGSSAS | binds
FKAEAFSF | no binding
FERTSALF | no binding
FKRGSSLF | binds
VRTEDDAS | no binding
VAGTGSSV | no binding
DAEATDGA | no binding
DATGGDGY | no binding
DTGGSASA | no binding
YRKRGAAD | binds
YAKRDAGD | no binding
YRKGGAVD | binds
YRKRGAVD | binds
YRKRGAGD | binds
AKATADVD | no binding
DTGGGDAV | no binding
YRGAGSAD | binds
YAGAGSAD | no binding
YKGAGSAD | no binding
YRGAGAAD | binds
YKTKSDWV | no binding
YAGKGAWV | no binding
YKGKGAWV | binds
YKGKSAWV | binds

Variant | antigen binding call
VKGKGDWV | no binding
DEGGTDSA | no binding
SEEEGSAA | no binding
SKGKGVGA | binds
SKRRSVGA | no binding
SKGKGSAA | binds
YKGKGSAA | binds
SKGKGSSA | no binding
YKGKGFAA | no binding
SKAKGSAA | binds
AARADSGD | no binding
DEGRSVAA | no binding
DAARAVSS | no binding
VAKADALD | no binding
FKGEGDSA | no binding
YRGKGSAA | binds
VKGKGSAA | binds
YAEGASSF | no binding
VTAESSSF | no binding
VRERGDWF | no binding
YRERGSSF | binds
VRAGGDSF | no binding
VRERGSSF | binds
VRARGSSF | binds

Variant | antigen binding call
AETAGAAA | no binding
DAATAYGS | no binding
FRTKGSGD | binds
FATKGFGD | no binding
FATRASGD | no binding
FRGTGSGD | no binding
FRGKGSGD | binds
VEEEGDGV | no binding
YAGTGFWV | no binding
DEGGTDAV | no binding
YKGKGSAV | binds
FKGKGAAF | no binding
YKGRASAV | no binding
FREGSASV | no binding
FREEGFSV | no binding
FRGKGAAV | binds
FKGKGAVV | binds
FRGKGASV | binds
DATGGSGD | no binding
FKATTVVD chain 1 S88F | no binding
VKGKGDAV | no binding
YEGGGSAV | no binding
YKGGGSAV | binds
FKGKGAAV | binds

Variant | antigen binding call
AKGKGAAV | no binding
YRGKGSAV | binds
FRGKGSAV | binds
DKGGGFAV | no binding
FKGRGAAS | binds
DAGGADAV | no binding
DEGGTDWY | no binding
YTRGAAGY | no binding
YKRESAGY | binds
YKRRDAVY | no binding
YKRGDAGY | binds
YARETDVV | no binding
DGARNAGV | no binding
VTGTGSSA | no binding
FRKGGAGS | binds
YRKGGAGS | binds
FRKRSFSS | no binding
YRKGGFSS | no binding
YRKGGAAS | binds
